Among the data in PubChem BioAssay (NCI) are growth values, retold here.

Test systems include NCI-H226 lung; NCI-H322M lung; HOP-62 NSCLC; NCI-H460 lung; HOP-92 NSCLC; NCI-H522 lung; A549/ATCC NSCLC; 786-0 renal; COLO 205 colon.
Assay in all cases: NCI-60 one-dose screen, 48 h (100 = growth as untreated, 0 = no growth, -100 = all killed)
Conditions in all cases: 10 µM unless noted

This is part of a sample that, as a whole, favours compounds with a hit. Of some 83,000 tested, about 20% had one in any assay.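 Values shown are percent growth following 48 h exposure of cells in 96-well plates to a single concentration of compound; below 10 was considered active.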 A number with no mark means an inactive call. Calls of active or inactive are those of the source.

`O=[N+]([O-])c1ccc(O)cc1Br`: the growth with NCI-H226 lung is 93.2%; with NCI-H322M lung, 105%; in the experiment on HOP-62 NSCLC, 92.4%; in the experiment with NCI-H460 lung, 104%; in the experiment with HOP-92 NSCLC, 44.8%; in the experiment with NCI-H522 lung, 90.7%. Besides, the growth with A549/ATCC NSCLC was 103%; in the experiment on 786-0 renal, 99.8%; in the experiment with COLO 205 colon it was 108%.
Regarding `CCn1cc(C(=O)O)c(=O)c2cc(F)c(N3CCN(CC(=O)Nc4ccc(S(=O)(=O)Nc5nccc(C)n5)cc4)C(C)C3)c(F)c21` (stereo unspecified), the growth in the experiment on NCI-H226 lung is 97.1%; with NCI-H322M lung it was 104%; in the experiment on HOP-62 NSCLC it was 103%; with NCI-H460 lung it was 104%; in the experiment on HOP-92 NSCLC, 119%; with NCI-H522 lung, 105%. The growth in the experiment on A549/ATCC NSCLC is 111%; with 786-0 renal, 112%; in the experiment on COLO 205 colon, 118%.
With `Nc1nc(N)c(-c2ccc(Cl)c(Cl)c2)c(CBr)n1`, the growth with NCI-H226 lung was 93.3%; in the experiment with NCI-H322M lung it was 78.4%; in the experiment on HOP-62 NSCLC, 102%; in the experiment with NCI-H460 lung it was 25.7%; with NCI-H522 lung, 9.79% (active); in the experiment on A549/ATCC NSCLC, 27%. Also, the growth is 52% in the experiment on 786-0 renal and 76.6% with COLO 205 colon.
`COc1cc2nc3cc([N+](=O)[O-])ccc3c(NCCNCC(C)O)c2cc1OC` (stereo unspecified): the growth was -11.1% (active) with NCI-H226 lung; -11.9% (active) with NCI-H322M lung; -19.2% (active) in the experiment on HOP-62 NSCLC; -40.2% (active) with NCI-H460 lung; -42.1% (active) in the experiment on HOP-92 NSCLC; -26.6% (active) in the experiment with NCI-H522 lung. The growth in the experiment on A549/ATCC NSCLC was -26.8% (active); in the experiment on 786-0 renal, -3.6% (active); in the experiment on COLO 205 colon it was -76.6% (active).
Regarding `COc1ccc(C/C(C)=C(/c2ccc(OCCN(C)C)cc2)c2ccc(OC(=O)NCc3ccccc3)cc2)cc1`, the growth in the experiment with NCI-H226 lung was 97.7%; with NCI-H322M lung it was 80.8%; in the experiment with HOP-62 NSCLC it was 83.3%; with NCI-H460 lung, 22.9%; in the experiment on HOP-92 NSCLC, 38.2%; in the experiment with NCI-H522 lung it was 50.4%. For the same compound, the growth is 55% with A549/ATCC NSCLC, 61.1% in the experiment on 786-0 renal and 20.4% in the experiment with COLO 205 colon.
Regarding `O=S(=O)(Nc1cc(Cl)ccc1Cl)c1ccc(-c2cnc(C3CC3)o2)cc1`, the growth is 40.3% with NCI-H226 lung; 59.4% in the experiment with NCI-H322M lung; 39.8% in the experiment on HOP-62 NSCLC; 24.8% with NCI-H460 lung; 40.4% with HOP-92 NSCLC; 0.738% (active) with NCI-H522 lung. The growth was 45.2% with A549/ATCC NSCLC, 33% in the experiment with 786-0 renal and 43.5% in the experiment on COLO 205 colon.
For the compound `Cc1ccc(-c2nc([P+](c3ccccc3)(c3ccccc3)c3ccccc3)c(S(=O)(=O)c3ccc(C)cc3)o2)cc1`, the growth is 46.9% in the experiment on NCI-H226 lung; 57.2% in the experiment on NCI-H322M lung; 17.7% in the experiment on HOP-62 NSCLC; 4.75% (active) with NCI-H460 lung; -7.71% (active) in the experiment on HOP-92 NSCLC; 4.04% (active) in the experiment with NCI-H522 lung. The figures for the growth with A549/ATCC NSCLC, in the experiment on 786-0 renal and in the experiment with COLO 205 colon were 27.5%, -18.7% (active) and -38.1% (active), respectively.
With `CCCCC1=C(P(=O)(O)O)N[C@H](C(=O)O)CS1`, the growth in the experiment with NCI-H226 lung is 95.5%; with NCI-H322M lung it was 73.8%; in the experiment on HOP-62 NSCLC, 89.4%; in the experiment on NCI-H460 lung, 107%; in the experiment on HOP-92 NSCLC it was 89.5%; in the experiment on NCI-H522 lung it was 83.2%. Further, the results for the growth in the experiment with A549/ATCC NSCLC and in the experiment on 786-0 renal were 92% and 95.1%, respectively.
On to `C1CCC([PH+](C2CCCCC2)C2CCCCC2[PH+](C2CCCCC2)C2CCCCC2)CC1.[Au].[CH-]1CCCCC1C1CCCC[N-]1` (stereo unspecified), for which the growth in the experiment with NCI-H226 lung was -35.1% (active); in the experiment on NCI-H322M lung, -52% (active); in the experiment on HOP-62 NSCLC it was -39.9% (active); in the experiment on NCI-H460 lung, -69.8% (active); in the experiment on HOP-92 NSCLC, -38.5% (active); in the experiment on NCI-H522 lung, -51% (active). Moreover, the growth in the experiment with A549/ATCC NSCLC was -56.8% (active); with 786-0 renal, -64.6% (active); with COLO 205 colon, -62% (active).
As for `Cc1[nH]c(=O)[nH]c(=O)c1Br`, the growth with NCI-H226 lung is 108%; with NCI-H322M lung, 120%; in the experiment on HOP-62 NSCLC it was 104%; in the experiment on NCI-H460 lung it was 105%; with HOP-92 NSCLC it was 102%; in the experiment with NCI-H522 lung, 111%. Further, the growth in the experiment with A549/ATCC NSCLC was 98.2%; with 786-0 renal, 107%; with COLO 205 colon, 112%.
For the compound `O=C(CN1CCCCC1)Nc1nc(-c2cc3ccccc3oc2=O)cs1`, the growth was 88.3% in the experiment on NCI-H226 lung; 93.9% in the experiment on NCI-H322M lung; 96.2% in the experiment on HOP-62 NSCLC; 103% with NCI-H460 lung; 98.7% in the experiment with HOP-92 NSCLC; 93.6% in the experiment on NCI-H522 lung. Also, the values for the growth in the experiment with A549/ATCC NSCLC, with 786-0 renal and in the experiment with COLO 205 colon were 102%, 95.4% and 116%, respectively.
For the compound `N=C(N)c1ccc(-c2ccc(-c3ccc(Cl)cc3Cl)s2)cc1`, the growth in the experiment on NCI-H226 lung was 77.9%; in the experiment with HOP-62 NSCLC, 34.1%; in the experiment on NCI-H460 lung, -66.3% (active); in the experiment with HOP-92 NSCLC, 75.2%; in the experiment on NCI-H522 lung it was -28.6% (active); in the experiment with A549/ATCC NSCLC it was -30.2% (active). Besides, the growth is -18% (active) in the experiment with 786-0 renal and -31.6% (active) with COLO 205 colon.
In the case of `CC/C=C\C[C@H](O)C/C=C1/C(=O)C=C[C@@H]1C/C=C\CCCC(=O)N(C)C`, the growth in the experiment with NCI-H226 lung is -51.3% (active); in the experiment with NCI-H322M lung, 18.3%; with HOP-62 NSCLC it was -40.2% (active); in the experiment with NCI-H460 lung, -26.3% (active); in the experiment with HOP-92 NSCLC it was -4.76% (active); with NCI-H522 lung it was -88.2% (active). The growth in the experiment with A549/ATCC NSCLC is -35.6% (active); with 786-0 renal it was -66.2% (active).
`Cc1cc(=O)n(C(=O)Nc2ccccc2Cl)c2cc(O)ccc12`: the growth with NCI-H226 lung is 98.7%; in the experiment on NCI-H322M lung it was 88.7%; in the experiment on HOP-62 NSCLC, 89.2%; in the experiment with NCI-H460 lung, 100%; in the experiment with HOP-92 NSCLC, 79.7%; with NCI-H522 lung it was 95.2%. In addition, the growth in the experiment with A549/ATCC NSCLC is 101%; in the experiment on 786-0 renal, 103%; in the experiment with COLO 205 colon, 100%.
Consider `COc1ccc(CNc2c3ccccc3nc3ccccc23)cc1`, for which the growth in the experiment on NCI-H226 lung was 51.4%; with NCI-H322M lung, 47.1%; in the experiment with HOP-62 NSCLC, 53.9%; in the experiment on NCI-H460 lung it was 9.69% (active); with HOP-92 NSCLC, 24.6%; in the experiment with NCI-H522 lung it was 53%. The results for the growth with A549/ATCC NSCLC, with 786-0 renal and with COLO 205 colon were 28.9%, 32.4% and 11.6%, respectively.
